Test results taken from PubChem BioAssay (Tox21).
“And” between values parts separate entries of the source, which are not always exact repeats. Equal entries are not always repeated. More than one record can exist for a structure, and the calls need not agree. The source made the active and inactive calls. Unless noted, calls come from the whole dose curve; as a rule, active = well fitted curve in the direction sought with a large enough effect in the repeat runs; inconclusive = weak or mixed curves; inactive = no such curve, though single readings can be large; an effect the other way counts as inactive or inconclusive.

How the values were obtained:
[1] = system: thyroid hormone receptor (rat, GH3 cells); test: qHTS assay to identify small molecule agonists of the thyroid receptor (TR) signaling pathway (AID 743066; calls by dose curve; note: potency is the fitted concentration of half-maximal effect)
[2] = qHTS assay to identify small molecule antagonists of the estrogen receptor alpha (ER-alpha) signaling pathway - cell viability counter screen (AID 743074; calls by dose curve;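 note: HEK293 cells carrying ER-alpha-UAS-bla reporter stimulated with 17beta-estradiol; nearly all actives have a fitted effect of over 45% in size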; note: potency is the fitted concentration of half-maximal effect)
[3] = qHTS assay to identify small molecule antagonists of the estrogen receptor alpha (ER-alpha) signaling pathway using the BG1 cell line - cell viability counter screen (AID 743081);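 note: compound given together with 17beta-estradiol as the ER stimulus; nearly all actives have a fitted effect of over 45% in size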; note: potency is the fitted concentration of half-maximal effect
Aromatase (Homo sapiens) = Aromatase (Homo sapiens) (UniProt P11511); test: qHTS assay to identify aromatase inhibitors (AID 743083); note: nearly all actives have a fitted effect of over 55% in size; note: potency is the fitted concentration of half-maximal effect
Aromatase (Homo sapiens), sequence (P11511 whole entry, looked up): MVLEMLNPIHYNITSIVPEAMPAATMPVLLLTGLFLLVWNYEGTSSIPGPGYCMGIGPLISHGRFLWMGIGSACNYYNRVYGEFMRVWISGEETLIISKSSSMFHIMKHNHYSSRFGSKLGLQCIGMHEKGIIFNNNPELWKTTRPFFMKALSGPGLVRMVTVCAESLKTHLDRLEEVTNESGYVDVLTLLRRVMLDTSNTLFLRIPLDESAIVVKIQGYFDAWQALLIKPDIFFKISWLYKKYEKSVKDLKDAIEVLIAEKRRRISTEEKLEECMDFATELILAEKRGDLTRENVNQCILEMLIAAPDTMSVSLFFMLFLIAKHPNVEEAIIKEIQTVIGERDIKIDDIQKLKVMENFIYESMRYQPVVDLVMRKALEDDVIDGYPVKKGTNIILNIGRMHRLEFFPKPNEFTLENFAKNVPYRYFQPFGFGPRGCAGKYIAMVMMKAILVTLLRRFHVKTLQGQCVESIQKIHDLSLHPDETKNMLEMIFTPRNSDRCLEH

[4] = qHTS assay to identify aromatase inhibitors - cell viability counter screen (AID 743084);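 note: cells stimulated with testosterone during compound exposure; nearly all actives have a fitted effect of over 55% in size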; note: potency is the fitted concentration of half-maximal effect
[5] = target: Aryl hydrocarbon receptor (Homo sapiens) (UniProt P35869); test: qHTS assay to identify small molecule that activate the aryl hydrocarbon receptor (AhR) signaling pathway (AID 743085); note: nearly all actives have a fitted effect of over 15% in size; note: potency is the fitted concentration of half-maximal effect;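 for activation: HG2L7.5c1 human HepG2 liver cells with stably integrated DRE-driven firefly reporter; series mostly up to about 70 µM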
Aryl hydrocarbon receptor (Homo sapiens), sequence (P35869 whole entry, looked up): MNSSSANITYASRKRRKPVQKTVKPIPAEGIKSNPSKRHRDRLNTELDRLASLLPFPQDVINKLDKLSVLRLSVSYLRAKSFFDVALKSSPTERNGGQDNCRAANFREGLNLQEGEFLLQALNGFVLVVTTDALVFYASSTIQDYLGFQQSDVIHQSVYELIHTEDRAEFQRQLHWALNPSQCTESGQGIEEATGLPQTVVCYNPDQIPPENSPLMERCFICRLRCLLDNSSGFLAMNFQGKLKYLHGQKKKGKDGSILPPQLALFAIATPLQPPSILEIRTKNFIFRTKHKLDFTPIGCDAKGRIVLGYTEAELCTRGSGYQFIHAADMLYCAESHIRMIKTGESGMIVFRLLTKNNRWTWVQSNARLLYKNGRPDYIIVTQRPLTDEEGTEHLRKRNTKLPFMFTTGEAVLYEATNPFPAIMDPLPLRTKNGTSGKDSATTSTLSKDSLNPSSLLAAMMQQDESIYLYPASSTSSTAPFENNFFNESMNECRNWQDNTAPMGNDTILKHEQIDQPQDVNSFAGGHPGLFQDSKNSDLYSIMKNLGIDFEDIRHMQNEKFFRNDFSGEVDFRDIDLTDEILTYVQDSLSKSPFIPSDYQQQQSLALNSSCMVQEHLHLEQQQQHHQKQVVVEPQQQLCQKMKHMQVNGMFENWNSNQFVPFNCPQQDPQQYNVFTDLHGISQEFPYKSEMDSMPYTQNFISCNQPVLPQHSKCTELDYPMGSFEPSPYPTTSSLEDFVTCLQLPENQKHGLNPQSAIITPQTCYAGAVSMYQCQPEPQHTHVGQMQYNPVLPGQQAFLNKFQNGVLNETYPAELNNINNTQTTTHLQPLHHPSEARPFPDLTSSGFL
How it was run: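 Measured in HG2L7.5c1 cells: CellTiter-Fluor signal (30 min incubation, 37C) for viability, then luciferase luminescence (30 min, room temperature). Compound contact time was 24 h at 37C, following a 5 h pre-incubation.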

[6] = qHTS assay to identify small molecule that activate the aryl hydrocarbon receptor (AhR) signaling pathway - cell viability counter screen (AID 743086); note: nearly all actives have a fitted effect of over 45% in size; note: potency is the fitted concentration of half-maximal effect
How it was run: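 Cytotoxicity counter screen: CellTiter-Fluor signal (30 min, 37 C) in 4000 HepG2 cells/well carrying the DRE-luciferase reporter, following 24 h compound exposure at 37 C.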

[7] = qHTS assay to identify small molecule antagonists of the peroxisome proliferator-activated receptor gamma (PPARg) signaling pathway - cell viability counter screen (AID 743194); note: nearly all actives have a fitted effect of over 55% in size; note: potency is the fitted concentration of half-maximal effect
How it was run: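 Viability was measured as CellTiter-Glo luminescence in GeneBLAzer PPARg UAS-bla HEK293H cells. These cells had been exposed 17 h at 37 C to compounds together with rosiglitazone at 50 nM final, with the beta-lactamase readout taken in the same wells.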

[8] = qHTS assay for small molecule agonists of the antioxidant response element (ARE) signaling pathway - cell viability counter screen (AID 743203; calls by dose curve; note: nearly all actives have a fitted effect of over 55% in size; note: potency is the fitted concentration of half-maximal effect)
How it was run: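 Following 16 hrs of compound treatment at 37C, HepG2 cells with an ARE-controlled beta-lactamase gene were lysed with CellTiter-Glo. Luminescence was read after 30 min at room temperature.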

[9] = qHTS assay for small molecule activators of the heat shock response signaling pathway - cell viability counter screen (AID 743209); note: nearly all actives have a fitted effect of over 50% in size
How it was run: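 Readout: CellTiter-Glo luminescence, 30 min at room temperature. System: HSE-bla HeLa cells, 1500/well, plated overnight. Treatment: compounds in DMSO, 5 h at 37 C.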

[10] = target: Estrogen receptor (Homo sapiens) (UniProt P03372); test: qHTS assay to identify small molecule antagonists of the estrogen receptor alpha (ER-alpha) signaling pathway (AID 743069; active = well fitted curve in the direction sought with a large enough effect in the signal ratio in the repeat runs, not every such curve was filed as active; inconclusive = weak or mixed curves, or effect the other way; inactive = no such curve, though single readings can be large or run the other way; the % refers to the signal ratio; note: potency is the fitted concentration of half-maximal effect)
Estrogen receptor (Homo sapiens), sequence (P03372 whole entry, looked up): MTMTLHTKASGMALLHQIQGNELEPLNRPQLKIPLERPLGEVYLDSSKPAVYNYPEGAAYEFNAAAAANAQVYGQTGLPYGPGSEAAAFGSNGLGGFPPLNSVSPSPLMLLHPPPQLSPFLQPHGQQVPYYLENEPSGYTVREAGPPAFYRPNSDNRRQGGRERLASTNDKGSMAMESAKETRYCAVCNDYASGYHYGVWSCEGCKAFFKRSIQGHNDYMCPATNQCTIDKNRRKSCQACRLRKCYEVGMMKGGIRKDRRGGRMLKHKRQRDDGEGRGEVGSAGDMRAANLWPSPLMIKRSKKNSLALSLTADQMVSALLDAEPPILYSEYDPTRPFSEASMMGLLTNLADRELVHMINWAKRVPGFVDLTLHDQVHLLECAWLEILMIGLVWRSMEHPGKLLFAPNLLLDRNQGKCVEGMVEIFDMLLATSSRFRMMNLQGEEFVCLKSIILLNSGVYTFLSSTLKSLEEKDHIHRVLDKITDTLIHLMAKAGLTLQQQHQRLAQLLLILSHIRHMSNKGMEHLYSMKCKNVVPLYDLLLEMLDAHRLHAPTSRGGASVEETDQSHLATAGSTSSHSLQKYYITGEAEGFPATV
How it was run: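 ER-alpha-UAS-bla GripTite HEK293 line; 2% charcoal-stripped FBS overnight; plated, 4 hr 37C/5% CO2; cpd in DMSO + 17beta-estradiol, 18 hr 37C; LiveBLAzer B/G FRET substrate 2 hr RT; fluorescence intensity.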

[11] = target: Estrogen receptor (Homo sapiens) (UniProt P03372); test: qHTS assay to identify small molecule agonists of the estrogen receptor alpha (ER-alpha) signaling pathway (AID 743075; calls by dose curve;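 note: HEK293 GripTite cells with ER-alpha and UAS-driven beta-lactamase reporter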; note: potency is the fitted concentration of half-maximal effect)
[12] = target: Estrogen receptor (Homo sapiens) (UniProt P03372); test: qHTS assay to identify small molecule agonists of the estrogen receptor alpha (ER-alpha) signaling pathway using the BG1 cell line (AID 743079); note: nearly all actives have a fitted effect of over 20% in size; note: potency is the fitted concentration of half-maximal effect
[13] = qHTS assay to identify small molecule antagonists of the estrogen receptor alpha (ER-alpha) signaling pathway using the BG1 cell line (AID 743080; calls by dose curve; note: nearly all actives have a fitted effect of over 25% in size; note: potency is the fitted concentration of half-maximal effect)
How it was run: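 Antagonist mode: compounds in DMSO were pinned onto BG1-Luc-4E2 cells alongside 17beta-estradiol agonist, incubated 21.5 h, and ERE-driven luciferase measured with ONE-Glo. Cytotoxicity was multiplexed using CellTiter-Fluor fluorescence.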

[14] = target: Peroxisome proliferator-activated receptor gamma (Homo sapiens) (UniProt P37231); test: qHTS assay to identify small molecule agonists of the peroxisome proliferator-activated receptor gamma (PPARg) signaling pathway (AID 743094; active = well fitted activation curve with a large enough effect in the signal ratio in the repeat runs, not every such curve was filed as active; inconclusive = weak or mixed curves, or effect the other way; inactive = no such curve, though single readings can be large or run the other way; the % refers to the signal ratio)
Peroxisome proliferator-activated receptor gamma (Homo sapiens), sequence (P37231 whole entry, looked up): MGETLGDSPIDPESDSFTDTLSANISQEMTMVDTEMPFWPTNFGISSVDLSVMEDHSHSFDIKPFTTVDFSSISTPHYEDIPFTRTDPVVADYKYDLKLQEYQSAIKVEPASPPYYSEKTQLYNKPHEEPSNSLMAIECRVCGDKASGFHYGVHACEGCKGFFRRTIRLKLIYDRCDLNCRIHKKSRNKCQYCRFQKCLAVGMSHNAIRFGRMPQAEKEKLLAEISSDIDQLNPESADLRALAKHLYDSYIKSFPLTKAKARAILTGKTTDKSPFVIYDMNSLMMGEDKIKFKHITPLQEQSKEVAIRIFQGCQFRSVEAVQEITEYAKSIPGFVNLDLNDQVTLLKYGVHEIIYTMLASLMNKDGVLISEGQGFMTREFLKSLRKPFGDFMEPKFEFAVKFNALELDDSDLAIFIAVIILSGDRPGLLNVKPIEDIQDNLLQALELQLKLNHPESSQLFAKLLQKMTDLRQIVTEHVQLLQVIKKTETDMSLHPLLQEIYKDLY
How it was run: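 Compounds dissolved in DMSO were added to PPARg UAS-bla HEK293H cells for 17 h at 37C, and reporter expression was quantified by fluorescence intensity after 1 h with LiveBLAzer B/G FRET substrate.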

[15] = qHTS assay for small molecule activators of the heat shock response signaling pathway (AID 743210; active = well fitted activation curve with a large enough effect in the signal ratio in the repeat runs, with a control signal flat, not every such curve was filed as active; inconclusive = weak or mixed curves; the % refers to the signal ratio;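 note: HeLa cells with beta-lactamase reporter driven by heat shock elements; series mostly up to about 63 µM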)
How it was run: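 HeLa HSE-bla cells, overnight plating; cpd in DMSO 5 h, 37 C; LiveBLAzer B/G FRET substrate 2.5 h RT; fluorescence intensity read.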

[16] = qHTS assay to identify small molecule antagonists of the thyroid receptor (TR) signaling pathway (AID 743065); note: nearly all actives have a fitted effect of over 55% in size; note: potency is the fitted concentration of half-maximal effect
How it was run: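 Antagonism measured as loss of luciferase signal in GH3 cells stably carrying a TRE-luciferase reporter, co-treated with compound and T3 (1 nM final) for 23.5 h at 37 C. Viability was read in the same well by CellTiter-Fluor.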

[17] = target: Peroxisome proliferator-activated receptor gamma (Homo sapiens) (UniProt P37231); test: qHTS assay to identify small molecule antagonists of the peroxisome proliferator-activated receptor gamma (PPARg) signaling pathway (AID 743191; calls by dose curve; note: series mostly up to about 63 µM; nearly all actives have a fitted effect of over 30% in size)
How it was run: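 Beta-lactamase reporter under UAS control in HEK293H PPARg-bla cells; compound treatment 17 h at 37C. Read-out: fluorescence intensity after 1 h room-temperature incubation with LiveBLAzer B/G FRET substrate.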

[18] = qHTS assay for small molecule agonists of the antioxidant response element (ARE) signaling pathway (AID 743202; active = well fitted activation curve with a large enough effect in the signal ratio in the repeat runs, not every such curve was filed as active; inconclusive = weak or mixed curves, or effect the other way; inactive = no such curve, though single readings can be large or run the other way; the % refers to the signal ratio; note: potency is the fitted concentration of half-maximal effect)
How it was run: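 Quantitative high-throughput format in HepG2 cells bearing an integrated ARE-beta-lactamase reporter. Compound exposure lasted 16 h at 37 C, and fluorescence was read 2 h after adding LiveBLAzer B/G substrate at room temperature.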

[19] = qHTS assay to identify small molecule agonists of the peroxisome proliferator-activated receptor delta (PPARd) signaling pathway - cell viability counter screen (AID 743211); note: nearly all actives have a fitted effect of over 55% in size; note: potency is the fitted concentration of half-maximal effect
How it was run: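 Following 5 h plating at 37 C and 5% CO2, PPARd UAS-bla HEK293H cells took up test compounds for 17 h. Viability was quantified by luminescence 30 min after CellTiter-Glo addition at room temperature.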

Measured: Potency

CCCCC/C=C/C=C/C=O
active: [7] 38.6 µM and 38.9 µM
inactive: [1] | [2] | [3] | Aromatase (Homo sapiens) | [4] | [5] | [6] | [8] | [9]

C#C[C@]1(O)CC[C@H]2[C@@H]3CCC4=Cc5oncc5C[C@]4(C)[C@H]3CC[C@@]21C
inactive and 61.1 µM (active): [13]
inactive: [2] | [3] | Aromatase (Homo sapiens) | [4] | [5] | [6] | [14] | [15]
active: [10] 49 µM [inconclusive] | [11] 3.38 µM [inconclusive] and 6.17 µM [activator] | [12] 668 nM and 969 nM | [7] 54.9 µM

O=C1c2cccc(O)c2C(=O)c2c(O)cccc21
not listed: [3] | [10] | [11] | [12] | [13] | [15] | [18] | [19]
inactive: all other assays above

CCC(C)c1ccccc1O (configuration not stated)
not listed: [2] | [10] | [11] | [12] | [13] | [15] | [17]
inactive: all other assays above

O=C(/C=C/C=C/c1ccc2c(c1)OCO2)N1CCCCC1
active: [12] 1.37 µM and 3.86 µM | [5] 612 nM and 2.17 µM
not listed: [13] | [14] | [16] | [17] | [18]
inactive: all other assays above

OC[C@H]1O[C@@H]2O[C@H]3[C@H](O)[C@@H](O)[C@@H](O[C@H]4[C@H](O)[C@@H](O)[C@@H](O[C@H]5[C@H](O)[C@@H](O)[C@@H](O[C@H]6[C@H](O)[C@@H](O)[C@@H](O[C@H]7[C@H](O)[C@@H](O)[C@@H](O[C@H]8[C@H](O)[C@@H](O)[C@@H](O[C@H]1[C@H](O)[C@H]2O)O[C@@H]8CO)O[C@@H]7CO)O[C@@H]6CO)O[C@@H]5CO)O[C@@H]4CO)O[C@@H]3CO
inactive: [16] | [1] | [2] | [3] | [6] | [7] | [18] | [8] | [9] | [19]

O=C(c1ccc(OCCN2CCCCC2)cc1)c1c(-c2ccc(O)cc2)sc2cc(O)ccc12
inactive: [1] | [5] | [9]
active: [16] 6.68 µM and 4.86 µM | [2] 23.9 µM and 49 µM and 54.9 µM | [3] 8.41 µM and 10.9 µM and 13.7 µM | Aromatase (Homo sapiens) 11.9 nM and 3.9 nM and 4.3 nM | [4] 29.8 µM and 34.4 µM | [6] 21.1 µM and 21.7 µM and 19.3 µM | [7] 55 µM and 15.5 µM and 26.6 µM | [8] 61.2 µM and 17.2 µM and 29.8 µM

CC(C)Oc1ccc2c(=O)c(-c3ccccc3)coc2c1
active: [5] 2.11 µM and 4.73 µM
inactive: [3] | Aromatase (Homo sapiens) | [4] | [6] | [14] | [7] | [8] | [9] | [19]

COc1cc([C@@H]2c3cc4c(cc3[C@H](O)[C@H]3COC(=O)[C@H]23)OCO4)cc(OC)c1OC
inactive: [1] | [3] | Aromatase (Homo sapiens) | [4] | [6] | [17] | [7] | [8] | [9] | [19]
active: [16] 29.8 nM and 24.3 nM

CC(C)(C)NC(=O)[C@H]1CC[C@H]2[C@@H]3CC[C@H]4NC(=O)C=C[C@]4(C)[C@H]3CC[C@]12C
active: [18] 53.9 µM
not listed: [1] | [16] | [17]
inactive: all other assays above

CC(C)OC(=O)C(C)(C)Oc1ccc(C(=O)c2ccc(Cl)cc2)cc1
active: [19] 54.9 µM
inactive and 68.6 µM (active): Aromatase (Homo sapiens)
inactive and 61.1 µM (active): [13]
not listed: [1] | [4] | [14] | [16] | [17] | [18]
inactive: all other assays above

Cc1ccc(C(=O)c2cc(O)c(O)c([N+](=O)[O-])c2)cc1
inactive: [1] | [4] | [5] | [6] | [9] | [15] | [19]
active: [16] 68.6 µM | [3] 33.5 µM and 54.5 µM | [8] 9.69 µM

O=P(O)(O)O
not listed: [10] | [11] | [12] | [13] | [14] | [17] | [18]
inactive: all other assays above

CC(C)=CCC/C(C)=C\CO
24.5 µM (active) and inactive: [1]
not listed: Aromatase (Homo sapiens) | [10] | [11] | [12] | [13] | [15] | [17]
inactive: all other assays above

CN(C)CCN(Cc1cccs1)c1ccccn1
not listed: Aromatase (Homo sapiens) | [4] | [5] | [15] | [16]
inactive: all other assays above
